Results published in PubChem BioAssay.
A number with no mark means an inactive call.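 The calls were made as follows: active = viability at or under a set limit in both replicates, limit being median viability minus 3 SD (cut at about 48% in these data, passing the limit was not always enough); inconclusive = at or under the limit in just one replicate; inactive = at or above the limit in both replicates.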

Assay: H69AR cell proliferation blockers – human, duplicate replicates, primary screen (AID 580);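 also: 100% = mean luminescence of untreated wells and 0% = no signal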
Settings: H69AR lung tumor cells viability, ATP luminescence, 72 h; at 10 µM; stronger effect = lower value
For CCCCSc1nc2c(cnn2-c2ccc(F)cc2)c(=O)[nH]1, the viability was 74%.
In the case of C=C(Cl)COc1ccc2c(C)cc(=O)oc2c1, the viability is reported as 101%.
With COc1ccc(NC(=O)CSc2nnc(Cc3cccn3C)n2-c2ccc(F)cc2)cc1OC the viability was 94.7%.
With CCCCSc1nc(CCC)cc(=O)[nH]1 the viability was 88.2%.
Molecule Cc1noc(/C=C/N(C)C)c1S(=O)(=O)N1CCc2ccccc21 has a viability of 75.7%.
COc1cccc(/C=N/n2cnnc2)c1OCc1ccccc1 gave a viability of 97.8%.
Molecule COC(=O)Cn1c(CN2CCOCC2)nc2c1c(=O)n(C)c(=O)n2C has a viability of 99.8%.
COc1ccc(N(CC(=O)Nc2cc(C)ccc2C)S(=O)(=O)c2c(C)nn(C)c2C)cc1 showed a viability of 93.2%.
With CCOC(=O)N1CCN(C(=O)c2c(-c3ccccc3)noc2C)CC1 the viability was 95.2%.
For O=C(CSc1ncnc2nc[nH]c12)c1ccc(Cl)cc1, the viability was 91.1%.
Molecule Brc1ccccc1-c1nc(-c2ccccc2)no1 has a viability of 74.3%.
Molecule Cc1nc2ccc(S(=O)(=O)NC(C(=O)NCc3cccs3)C(C)C)cc2s1 (stereo unspecified) has a viability of 111%.
COc1ccc(-n2c(Cc3cccn3C)nnc2SCC(=O)Nc2ccccc2)cc1 showed a viability of 82.2%.
In the case of O=c1oc2c3c4c(cc2s1)CCCN4CCC3, the viability is reported as 95.6%.
With COc1cc2c(cc1OC)C(C)N(C(=O)Cn1ncc3c1-c1ccccc1OC3)CC2 (stereo unspecified) the viability was 87.2%.
For O=C(CSc1ccc2nnc(-c3ccccc3)n2n1)N1CCN(c2ccccc2)CC1, the viability was 83.8%.
